“And” between values parts separate entries of the source, which are not always exact repeats. Equal entries are not always repeated. The whole screen tested about 5,500 compounds, of which about 2,000 (36%) were called active. Another 18% or so got no clear call; they are omitted. No stated cut-off is given here; in the data, active means normalized growth mostly below about 0.91 (no sharp cut-off); inconclusive means no clear call, values can overlap the other calls; inactive means mostly above about 0.92. The list shows a part of the results.
Experiment: chemical genetic growth profiling, strain panel (AID 1159580);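 further: tested at 20 µM; growth read once vehicle control cultures reached saturation at 30 °C; 1 = growth at the plate median or of vehicle wells; lower values mean less growth of the strain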
Conditions: growth OD

Measured: normalized growth

CCN(CC)CCOC(=O)C(c1ccccc1)C1CCCCC1 (configuration not stated)
inactive: S. cerevisiae deletion strains, locus YAL013W, strain DEP1, active compounds read low 1 | S. cerevisiae deletion strains, locus YBR021W, strain FUR4, active compounds read low 1 | S. cerevisiae deletion strains, locus YBR229C, strain ROT2, active compounds read low 1 | S. cerevisiae deletion strains, locus YCL029C, strain bik1, active compounds read low 0.958 | S. cerevisiae deletion strains, locus YDL035C, strain GPR1, active compounds read low 0.999 | S. cerevisiae deletion strains, locus YDL074C, strain BRE1, active compounds read low 0.948 | S. cerevisiae deletion strains, locus YDL101C, strain DUN1, active compounds read low 0.983 | S. cerevisiae deletion strains, locus YDL134C, strain PPH21, active compounds read low 1.01 | S. cerevisiae deletion strains, locus YDL185W, strain tfp1, active compounds read low 0.946 | S. cerevisiae deletion strains, locus YDL192W, strain arf1, active compounds read low 0.971 | S. cerevisiae deletion strains, locus YDR101C, strain arx1, active compounds read low 0.964 | S. cerevisiae deletion strains, locus YDR150W, strain NUM1, active compounds read low 0.989 | S. cerevisiae deletion strains, locus YDR162C, strain NBP2, active compounds read low 0.99 | S. cerevisiae deletion strains, locus YDR318W, strain mcm21, active compounds read low 0.97 | S. cerevisiae deletion strains, locus YDR388W, active compounds read low 0.948 | S. cerevisiae deletion strains, locus YDR502C, strain sam2, active compounds read low 0.998 | S. cerevisiae deletion strains, locus YEL061C, strain CIN8, active compounds read low 0.999 | S. cerevisiae deletion strains, locus YER110C, active compounds read low 0.973 | S. cerevisiae deletion strains, locus YER155C, strain BEM2, active compounds read low 1 | S. cerevisiae deletion strains, locus YER167W, strain BCK2, active compounds read low 1.01 | S. cerevisiae deletion strains, locus YGL078C, strain dbp3, active compounds read low 0.99 | S. cerevisiae deletion strains, locus YGL086W, strain mad1, active compounds read low 1.02 | S. cerevisiae deletion strains, locus YGL248W, strain PDE1, active compounds read low 1.01 | S. cerevisiae deletion strains, locus YGR078C, strain PAC10, active compounds read low 0.966 | S. cerevisiae deletion strains, locus YGR135W, strain pre9, active compounds read low 0.968 | S. cerevisiae deletion strains, locus YGR229C, strain SMI1, active compounds read low 0.972 | S. cerevisiae deletion strains, locus YGR252W, strain gcn5, active compounds read low 1.11 | S. cerevisiae deletion strains, locus YHR030C, strain SLT2, active compounds read low 0.995 and 1.06 | S. cerevisiae deletion strains, locus YHR079C, strain IRE1 (second series), active compounds read low 0.964 | S. cerevisiae deletion strains, locus YHR079C, strain IRE1, active compounds read low 1.04 | S. cerevisiae deletion strains, locus YHR094C, strain hxt1, active compounds read low 0.975 | S. cerevisiae deletion strains, locus YHR129C, strain ARP1, active compounds read low 0.992 | S. cerevisiae deletion strains, locus YHR200W, strain rpn10, active compounds read low 0.975 | S. cerevisiae deletion strains, locus YIL066C, strain RNR3, active compounds read low 0.984 | S. cerevisiae deletion strains, locus YIL073C, strain SPO22, active compounds read low 0.958 | S. cerevisiae deletion strains, locus YIL125W, strain kgd1, active compounds read low 0.986 | S. cerevisiae deletion strains, locus YIR030C, strain dcg1, active compounds read low 0.981 | S. cerevisiae deletion strains, locus YJL095W, strain BCK1, active compounds read low 0.938 and 1.05 | S. cerevisiae deletion strains, locus YJL134W, strain LCB3, active compounds read low 0.998 | S. cerevisiae deletion strains, locus YJL168C, strain set2, active compounds read low 0.966 | S. cerevisiae deletion strains, locus YJL187C, strain SWE1 (second series), active compounds read low 0.969 | S. cerevisiae deletion strains, locus YJR043C, strain POL32, active compounds read low 0.991 | S. cerevisiae deletion strains, locus YJR066W, strain TOR1, active compounds read low 1 | S. cerevisiae deletion strains, locus YJR075W, strain HOC1, active compounds read low 0.954 | S. cerevisiae deletion strains, locus YKL009W, strain mrt4, active compounds read low 0.962 | S. cerevisiae deletion strains, locus YKL068W, active compounds read low 0.978 | S. cerevisiae deletion strains, locus YKL085W, strain MDH1 (second series), active compounds read low 0.97 | S. cerevisiae deletion strains, locus YKL085W, strain MDH1, active compounds read low 0.97 | S. cerevisiae deletion strains, locus YKL190W, strain CNB1, active compounds read low 0.989 | S. cerevisiae deletion strains, locus YKR001C, strain vps1, active compounds read low 0.999 | S. cerevisiae deletion strains, locus YLR039C, strain RIC1, active compounds read low 1.12 | S. cerevisiae deletion strains, locus YLR058C, strain SHM2, active compounds read low 1 | S. cerevisiae deletion strains, locus YLR102C, strain apc9, active compounds read low 0.983 | S. cerevisiae deletion strains, locus YLR113W, strain HOG1, active compounds read low 1.02 | S. cerevisiae deletion strains, locus YLR262C, strain YPT6, active compounds read low 1.12 | S. cerevisiae deletion strains, locus YLR268W, strain sec22, active compounds read low 0.906 | S. cerevisiae deletion strains, locus YLR330W, strain CHS5, active compounds read low 1 | S. cerevisiae deletion strains, locus YLR342W, strain FKS1 (second series), active compounds read low 1.02 | S. cerevisiae deletion strains, locus YLR371W, strain rom2, active compounds read low 0.962 | S. cerevisiae deletion strains, locus YLR418C, strain cdc73, active compounds read low 0.931 | S. cerevisiae deletion strains, locus YML016C, strain PPZ1, active compounds read low 1 | S. cerevisiae deletion strains, locus YML032C, strain rad52, active compounds read low 0.948 | S. cerevisiae deletion strains, locus YML124C, strain tub3, active compounds read low 0.977 | S. cerevisiae deletion strains, locus YMR078C, strain ctf18, active compounds read low 0.949 | S. cerevisiae deletion strains, locus YMR223W, strain ubp8, active compounds read low 1.01 | S. cerevisiae deletion strains, locus YMR263W, strain SAP30, active compounds read low 0.969 | S. cerevisiae deletion strains, locus YMR307W, strain GAS1, active compounds read low 1.23 | S. cerevisiae deletion strains, locus YNL067W, strain RPL9B, active compounds read low 0.965 | S. cerevisiae deletion strains, locus YNL128W, strain TEP1, active compounds read low 0.98 | S. cerevisiae deletion strains, locus YNL153C, strain GIM3, active compounds read low 0.973 | S. cerevisiae deletion strains, locus YNL183C, strain NPR1, active compounds read low 0.983 | S. cerevisiae deletion strains, locus YNL233W, strain BNI4, active compounds read low 0.99 | S. cerevisiae deletion strains, locus YNL250W, strain rad50, active compounds read low 0.992 | S. cerevisiae deletion strains, locus YNL271C, strain bni1, active compounds read low 0.974 | S. cerevisiae deletion strains, locus YNL298W, strain CLA4, active compounds read low 0.969 | S. cerevisiae deletion strains, locus YNL307C, strain MCK1, active compounds read low 0.978 | S. cerevisiae deletion strains, locus YNL322C, strain KRE1, active compounds read low 0.988 | S. cerevisiae deletion strains, locus YNR052C, strain pop2, active compounds read low 0.952 | S. cerevisiae deletion strains, locus YOL006C, strain TOP1, active compounds read low 0.94 | S. cerevisiae deletion strains, locus YOL012C, strain htz1 1.03 | S. cerevisiae deletion strains, locus YOL147C, strain pex11, active compounds read low 0.976 | S. cerevisiae deletion strains, locus YOR061W, strain CKA2, active compounds read low 0.993 | S. cerevisiae deletion strains, locus YOR069W, strain VPS5, active compounds read low 1 | S. cerevisiae deletion strains, locus YOR136W, strain idh2, active compounds read low 0.981 | S. cerevisiae deletion strains, locus YOR144C, strain elg1, active compounds read low 0.981 | S. cerevisiae deletion strains, locus YOR184W, strain ser1, active compounds read low 0.97 | S. cerevisiae deletion strains, locus YOR231W, strain MKK1, active compounds read low 1.04 | S. cerevisiae deletion strains, locus YOR316C, strain cot1, active compounds read low 0.955 | S. cerevisiae deletion strains, locus YPL055C, strain LGE1, active compounds read low 0.959 | S. cerevisiae deletion strains, locus YPL241C, strain CIN2, active compounds read low 1 | S. cerevisiae deletion strains, locus YPL256C, strain CLN2, active compounds read low 1.06 | S. cerevisiae deletion strains, locus YPR119W, strain clb2, active compounds read low 0.964 | S. cerevisiae deletion strains, locus YPR141C, strain kar3, active compounds read low 0.975 | S. cerevisiae deletion strains, locus YPR163C, strain tif3, active compounds read low 0.961 | S. cerevisiae deletion strains, locus YPR167C, strain met16, active compounds read low 0.96 | S. cerevisiae deletion strains, strain wtn01, active compounds read low 0.938 | S. cerevisiae strains, strain wild type, active compounds read low 0.995

From PubChem BioAssay AID1159580 (chemical genetic matrix, 2015)
